The source of these data is PubChem BioAssay (Tox21).

A number with no mark means an inactive call. Results filed as inconclusive are left out. The source made the active and inactive calls. Unless noted, calls come from the whole dose curve; as a rule, active = well fitted curve in the direction sought with a large enough effect in the repeat runs; inconclusive = weak or mixed curves; inactive = no such curve, though single readings can be large; an effect the other way counts as inactive or inconclusive.

The nature of test [1]: qHTS assay to identify small molecule antagonists of the estrogen related receptor signaling pathway with the pleiotropic PPARgamma coactivator (PGC) from Tox21 10K library - cell viability counter screen (AID 1224840; active = well fitted cell-killing curve with a large enough effect in the repeat runs, not every such curve was filed as active; note: nearly all actives have a fitted effect of over 40% in size; note: potency is the fitted concentration of half-maximal effect). In short, it runs like this:
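Viability counter screen, PGC/ERR cells: 17.5 h compound exposure at 37 C, CellTiter-Fluor fluorescence endpoint.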
A general note: qHTS replaces the single test concentration by a dilution series.

Test [2] in a line: qHTS assay to identify small molecule antagonists of the estrogen related receptor signaling pathway with the pleiotropic PPARgamma coactivator (PGC) from Tox21 10K library (AID 1224841; call rule not given here; note: actives are mostly falling curves and most rising ones were filed inactive; nearly all actives have a fitted effect of over 50% in size; note: potency is the fitted concentration of half-maximal effect). In short, it runs like this:
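In the PGC/ERR line, DMSO solutions of test chemicals are pin-delivered to 2,000 cells/well six hours after dispensing. Following eighteen hours' incubation, One-Glo reagent is added and luminescence recorded.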

The nature of test [3]: qHTS assay to identify small molecule agonists of the estrogen related receptor signaling pathway with the pleiotropic PPARgamma coactivator (PGC) from Tox21 10K library (AID 1224842). Note: nearly all actives have a fitted effect of over 15% in size. The procedure, abridged:
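PGC/ERR reporter cell line, 2,000 cells per well, incubated 6 h at 37 C before 23 nL compound in DMSO was added. After 18 h at 37 C, One-Glo luminescence read following 30 min at room temperature.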

Test [4] is described as follows: qHTS assay to identify small molecule agonists of the hypoxia (HIF-1) signaling pathway - cell viability counter screen (AID 1224844; calls by dose curve; note: nearly all actives have a fitted effect of over 50% in size; note: potency is the fitted concentration of half-maximal effect). The procedure, abridged:
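Same wells as the HIF-1 reporter screen; ME-180 cells carrying HRE-bla, 17 hr treatment at 37C; CellTiter-Glo luminescence read after 30 min at room temperature.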

A short description of test [5]: qHTS assay to identify small molecule agonists of H2AX - cell viability counter screen (AID 1224847; calls by dose curve; note: nearly all actives have a fitted effect of over 30% in size; note: potency is the fitted concentration of half-maximal effect). In short, it runs like this:
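Cytotoxicity counter screen in wild-type CHO-K1 cells: a 3 hr compound treatment at 37C across 15 concentrations, followed by CellTiter-Glo luminescence to gauge viable cells.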

The nature of test [6]: qHTS assay to identify small molecule agonists of the estrogen related receptor (ERR) signaling pathway from Tox21 library (AID 1224849; calls by dose curve; note: nearly all actives have a fitted effect of over 15% in size). The conditions noted are these: ERR reporter cell line, ONE-Glo luciferase, 18 h; at 92.4 µM (top of the series) unless noted. In short, it runs like this:
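Reporter cells (ERR, NTP source) treated with Tox21 10K compounds 18 h, 37 C. Readout: ONE-Glo luminescence, 30 min RT.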

Test [7] in a line: qHTS RealTime-Glo MT Cell Viability Assay in HepG2 cells - 24 hour (AID 1224867). Note: nearly all actives have a fitted effect of over 50% in size. Note: potency is the fitted concentration of half-maximal effect. In short, it runs like this:
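Compound treatment began 5 h after plating HepG2 cells (600/well) with NanoLuc luciferase and prosubstrate. Plates stayed at 37 C for 40 h; luminescence was captured at six time points, 0 h through 40 h.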

The nature of test [8]: qHTS RealTime-Glo MT Cell Viability Assay in HEK293 cells - 32 hour (AID 1224868). Note: nearly all actives have a fitted effect of over 50% in size. Note: potency is the fitted concentration of half-maximal effect. The procedure, abridged: (§1)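 Quantitative high-throughput screen of the Tox21 10K library in HEK293: cells and RealTime-Glo reagents plated together, compound added at 5 h, luminescence monitored through 40 h at 37 C.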
Test [9] in a line: A CellTox Green Cytotoxicity Assay to monitor cytotoxicity in HEK293 cells - 0 hour (AID 1224869). Note: nearly all actives have a fitted effect of over 50% in size. In short, it runs like this: (§2)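 Homogeneous no-lysis format: HEK293 cell suspension mixed with CellTox Green reagent, seeded, incubated 5 h at 37 C/5% CO2, then dosed by pintool with compound in DMSO.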
A short description of test [10]: qHTS RealTime-Glo MT Cell Viability Assay in HepG2 cells - 40 hour (AID 1224870). Note: nearly all actives have a fitted effect of over 50% in size. Note: potency is the fitted concentration of half-maximal effect. In short, it runs like this:
(§3)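 HepG2 cells (600/well) mixed with RealTime-Glo MT reagent, settled 5 h at 37 C/5% CO2 before compound addition. Nonlytic NanoLuc luminescence from viable-cell prosubstrate reduction read repeatedly during 40 h treatment at 37 C.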

Test [11] can be described thus: A CellTox Green Cytotoxicity Assay to monitor cytotoxicity in HEK293 cells - 40 hour (AID 1224871). Note: nearly all actives have a fitted effect of over 45% in size. Note: potency is the fitted concentration of half-maximal effect. In short, it runs like this: as §2
Test [12] in a line: qHTS RealTime-Glo MT Cell Viability Assay in HEK293 cells - 16 hour (AID 1224872). Note: nearly all actives have a fitted effect of over 50% in size. Note: potency is the fitted concentration of half-maximal effect. In short, it runs like this: as §1
A short description of test [13]: qHTS RealTime-Glo MT Cell Viability Assay in HEK293 cells - 40 hour (AID 1224874). Note: nearly all actives have a fitted effect of over 50% in size. Note: potency is the fitted concentration of half-maximal effect. The conditions noted are these: RealTime-Glo luminescence; max response: active compounds read low. The procedure, abridged:
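Measured as luminescence from the same continuously cultured HEK293 wells at successive time points (0, 8, 16, 24, 32, 40 h) after compound addition. Reagent present from seeding; dosing at 5 h; incubation 37 C.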

Test [14] can be described thus: A CellTox Green Cytotoxicity Assay to monitor cytotoxicity in HEK293 cells - 24 hour (AID 1224875). Note: nearly all actives have a fitted effect of over 45% in size. Note: potency is the fitted concentration of half-maximal effect. The procedure, abridged: as §2
Test [15] can be described thus: qHTS assay to identify small molecule agonists of H2AX (AID 1224845; active = well fitted activation curve with a large enough effect in the signal ratio in the repeat runs, not every such curve was filed as active; the % refers to the signal ratio). In short, it runs like this: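 Wild-type CHO-K1 cells, plated overnight, exposed 3hr at 37C to 15 concentrations (0.76% DMSO final). Lysed, then HTRF anti-pH2AX (S139) cryptate and anti-H2AX-d2 antibodies, 24 hr room temperature; 665/620 nm emission read.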
Test [16] can be described thus: qHTS assay to identify small molecule agonists of the hypoxia (HIF-1) signaling pathway (AID 1224846; active = well fitted activation curve with a large enough effect in the signal ratio in the repeat runs, not every such curve was filed as active; the % refers to the signal ratio). The procedure, abridged: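 In ME-180 cells bearing an HRE-bla construct, 17 h treatment with DMSO-dissolved compounds at 37C was followed by CCF4-AM loading to quantify reporter induction.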
Test [17] is described as follows: qHTS RealTime-Glo MT Cell Viability Assay in HepG2 cells - 8 hour (AID 1224873). Note: nearly all actives have a fitted effect of over 55% in size. Note: potency is the fitted concentration of half-maximal effect. The procedure, abridged: as §3
Test [18] can be described thus: A CellTox Green Cytotoxicity Assay to monitor cytotoxicity in HepG2 cells - 16 hour (AID 1224876). Note: nearly all actives have a fitted effect of over 45% in size. Note: potency is the fitted concentration of half-maximal effect. The procedure, abridged: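 Fluorescent DNA-binding dye, 600 HepG2 cells/well, 5 h preincubation then compound in DMSO; same plates read at 0–40 h, 37 C.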
The nature of test [19]: qHTS assay to identify small molecule antagonists of the estrogen related receptor (ERR) signaling pathway from Tox21 library (AID 1224848). Note: nearly all actives have a fitted effect of over 50% in size. Note: potency is the fitted concentration of half-maximal effect. In short, it runs like this: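 Compounds dissolved in DMSO are pin-transferred onto ERR reporter cells (2,000 per well) that have settled for 6 h at 37 C. Plates then incubate 18 h at 37 C before ONE-Glo luciferase reagent and a luminescence read 30 min later.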

The target of test [20] is Thyrotropin receptor (Homo sapiens) (UniProt P16473). The test can be described thus: qHTS assay to identify small molecule agonists of the thyroid stimulating hormone receptor (TSHR) signaling pathway (AID 1224843; calls by dose curve; note: nearly all actives have a fitted effect of over 45% in size). The procedure, abridged: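 HEK293/TSHR, 800 cells/well; cpd 30 min RT; add cAMP-d2 + anti-cAMP-cryptate, 1 h RT; fluorescence read on plate reader. 15-pt titration, n=3.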
% is set by controls: 0 for no effect and ±100 for the full control effect.

Thyrotropin receptor (Homo sapiens), sequence (P16473 whole entry, looked up): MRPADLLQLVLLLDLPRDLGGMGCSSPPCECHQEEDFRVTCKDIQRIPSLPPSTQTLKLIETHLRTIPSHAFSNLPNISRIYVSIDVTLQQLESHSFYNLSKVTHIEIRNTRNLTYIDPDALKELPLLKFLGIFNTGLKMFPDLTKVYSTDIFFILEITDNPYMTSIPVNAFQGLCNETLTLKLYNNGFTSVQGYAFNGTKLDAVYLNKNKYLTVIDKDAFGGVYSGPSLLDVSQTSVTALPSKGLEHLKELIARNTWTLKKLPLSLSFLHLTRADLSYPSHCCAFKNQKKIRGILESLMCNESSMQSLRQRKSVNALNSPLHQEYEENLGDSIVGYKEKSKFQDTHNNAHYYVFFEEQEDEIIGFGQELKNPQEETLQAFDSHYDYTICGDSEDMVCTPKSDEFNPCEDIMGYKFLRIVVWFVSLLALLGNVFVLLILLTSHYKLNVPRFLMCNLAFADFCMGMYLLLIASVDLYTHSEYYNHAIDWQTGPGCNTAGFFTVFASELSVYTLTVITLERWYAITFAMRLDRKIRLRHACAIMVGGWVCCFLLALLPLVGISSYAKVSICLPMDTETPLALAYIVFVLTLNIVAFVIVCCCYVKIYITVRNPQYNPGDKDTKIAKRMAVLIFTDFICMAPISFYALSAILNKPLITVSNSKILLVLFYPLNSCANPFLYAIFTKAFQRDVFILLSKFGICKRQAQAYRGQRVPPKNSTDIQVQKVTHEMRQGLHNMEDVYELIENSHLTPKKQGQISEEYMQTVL

`CCC(C)(C)c1ccc(CC(C)CN2C[C@@H](C)O[C@@H](C)C2)cc1` (stereo partly specified): the Potency entry in test [1], in test [2], in test [3], in [7], in [8] and in test [9] was “inactive” in each case. The Potency entry in [10] and in test [12] was “inactive” throughout. Moreover, the Potency in test [4] was 23.9 µM (active); in test [5] it was 55.2 µM (active); in test [11] it was 23.9 µM (active); in [14], 23.9 µM (active). Also, the activity change, positive = activation in test [6] was -22.5% [at 42.5 µM]. Also, the max response in test [13] was -25.5%.

As for `Nc1c(Br)cc([N+](=O)[O-])cc1Br`, the Potency entry in test [1], in test [3], in test [4], in [15], in test [16] and in test [5] was “inactive” throughout. Moreover, the Potency entry in test [7], in test [8], in test [9], in [10], in test [11] and in [12] was “inactive” throughout. Also, the Potency entry in test [17], in test [14] and in [18] was “inactive” each time. Moreover, the Potency in test [2] is 54.5 µM (active). Further, the max response in [13] was -23.8%.

Take `CN1CCN(c2ccccc2/C=C2\SCCN(c3ccc(Cl)c(Cl)c3)C2=O)CC1`: the Potency in [1] was 48.6 µM (active); in test [4], 49 µM (active); in [5], 50.5 µM (active); in test [19] it was 24.3 µM (active); in [7], 38.9 µM (active); in test [8], 12.3 µM (active). Also, the Potency in test [10] is 21.9 µM (active); in [11] it was 43.6 µM (active); in test [12], 12.3 µM (active); in test [17], 49 µM (active); in test [13], 12.3 µM (active); in [14], 49 µM (active). Further, the Potency in test [18] is 49 µM (active). For the same compound, the Potency entry in test [3] and in [9] was “inactive” each time.

As for `Clc1cccc(Cl)n1`, the Potency result in [1], in test [2], in test [3], in test [4], in test [15] and in test [16] was “inactive” each time. The Potency result in test [5], in [19], in test [7], in test [8], in test [9] and in test [10] was “inactive” throughout. Moreover, the Potency result in test [11], in [12], in [17], in test [14] and in test [18] was “inactive” throughout. The activity change, positive = activation in test [6] was 0.024%. Besides, the max response in test [13] was 3.2%.

Take `C1CCSC1`: the Potency result in test [1], in [3], in [20], in [4], in test [15] and in test [16] was “inactive” each time. The Potency result in test [5], in test [19], in [7], in test [9], in test [10] and in test [17] was “inactive” each time. For the same compound, the Potency entry in [14] and in [18] was “inactive” in each case.

Turning to `NC(=O)c1ccccc1Cl`, the Potency result in test [1], in test [3], in test [4], in test [15], in test [16] and in test [5] was “inactive” in each case. Further, the Potency result in test [19], in test [7], in test [8], in test [9], in test [10] and in [11] was “inactive” each time. Moreover, the Potency result in [12], in [17], in test [14] and in [18] was “inactive” throughout. The max response in [13] was -1.02%.
